CHT allo act = CHT positive allosteric modulators, primary screen, cell-based, membrane potential dye, choline EC20 | High affinity choline transporter 1 (Homo sapiens), Q9GZV3 | CHT-expressing cells; stronger effect = higher value; LV-AA mutant CHT in HEK293 cells | B-score at 10 µM | hit rate 0.49% among 310,000;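 active = initial fluorescence not abnormally high and integrated response B-score, plate-corrected, over 3 SD above library mean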
Target sequence (Q9GZV3 whole entry, looked up): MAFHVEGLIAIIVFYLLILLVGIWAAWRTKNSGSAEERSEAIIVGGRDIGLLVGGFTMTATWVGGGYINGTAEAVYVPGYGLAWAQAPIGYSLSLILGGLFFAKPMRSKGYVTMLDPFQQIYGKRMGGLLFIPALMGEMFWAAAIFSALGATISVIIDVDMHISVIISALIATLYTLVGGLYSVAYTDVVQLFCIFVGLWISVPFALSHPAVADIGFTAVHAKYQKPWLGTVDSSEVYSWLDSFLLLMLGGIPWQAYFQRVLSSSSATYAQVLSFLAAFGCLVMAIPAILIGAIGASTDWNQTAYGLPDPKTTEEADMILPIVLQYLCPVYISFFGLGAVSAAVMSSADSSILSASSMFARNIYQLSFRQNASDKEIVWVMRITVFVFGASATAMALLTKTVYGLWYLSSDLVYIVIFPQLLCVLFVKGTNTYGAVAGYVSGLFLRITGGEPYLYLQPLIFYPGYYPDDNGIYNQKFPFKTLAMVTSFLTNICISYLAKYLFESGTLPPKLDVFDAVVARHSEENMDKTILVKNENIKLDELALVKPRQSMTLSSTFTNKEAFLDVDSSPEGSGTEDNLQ
CHT block = inhibitors of human choline transporter CHT; High affinity choline transporter 1 (Homo sapiens), Q9GZV3; CHT-expressing cells, membrane potential dye, choline response; stronger effect = lower value; B-score at 10 µM; hit rate 0.86% among 310,000;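 active = B-score over 3 SD under the library average, and starting fluorescence ratio not unusually high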;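 also: choline stimulus applied at its EC90 after an EC20 pre-addition; B-score computed on integrated fluorescence ratio after choline addition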
TMEM16A inh = TMEM16A chloride channel inhibitors, primary screen, cell-based, HTS; hit rate 1.2% among 310,000; HEK293 TMEM16A/YFP iodide influx fluorescence, ionomycin; normalized B-score (activity score, 25-100; higher = stronger inhibition) at 10 µM; Anoctamin-1 (Mus musculus), Q8BHY3; AID 588511, 2011;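 active = ratio plate-corrected score three or more library SD toward inhibition, starting fluorescence score within five deviations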;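 also: score derived from kinetic fluorescence span divided by baseline fluorescence per well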
TMEM16A act = TMEM16A chloride channel activators or potentiators, primary screen, cell-based, HTS. HEK293 TMEM16A/YFP-H148Q/I152L, iodide quench fluorescence; stronger effect = lower value. B-score at 10 µM. hit rate 0.3% among 340,000. AID 623877, 2012;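 active = fluorescence-ratio B-score plate-corrected deviation score at least 3 library SD below zero, with starting fluorescence score within 5 deviations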;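 also: channel opened by trigger with iodide after compound preincubation; score built on the fluorescence ratio of max minus min over baseline; more negative score means more quench and so TMEM16A activation or potentiation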
CHT activ conf = CHT activators, confirmation, cell-based, membrane potential dye, duplicate. hit rate 91% among 2,500. CHT-expressing cells, membrane potential dye fluorescence (FDSS); % of choline EC20–EC90 response window; HEK293 expressing CHT LV-AA mutant; choline added at its EC20. shares compounds with CHT allo act. activation, % at 10 µM;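 active = primary screen active, with duplicate mean activation above negative control mean plus 3 SD, cut at about 11% in these data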
HEK293 MP dye = membrane potential response in parental HEK293 cells, counter-screen for CHT activator project, cell-based, membrane potential dye; shares compounds with CHT allo act; membrane potential dye fluorescence (FDSS); measured after EC20 choline addition; ratio readout change at 10 µM, hits read low; hit rate 62% among 2,500; AID 623908, 2012;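 active = duplicate-averaged ratio beyond 3 SD from buffer wells, up or down, though filed actives are nearly all decreases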
Active calls of the source: *; i = inactive; / = no result shown; ! = not active in a repeat. This is a sample that favours compounds with a hit; in the whole collection about 2.4% have one here.

SMILES	CHT allo act	CHT block	TMEM16A inh	TMEM16A act	CHT activ conf	HEK293 MP dye
Cc1c(C(=O)Nc2ccncc2)sc2nc(-c3ccccc3)cn12	i	i	i	i	30*	-32*
COC(=O)c1cc(S(=O)(=O)N2CCN(c3ccc([N+](=O)[O-])cc3)CC2)c[nH]1	i	i	i	i	/	/
COc1cc(Cn2ccnc2)c(OC)cc1Cn1ccnc1	13*	i	i	i	81*	-83*
CCOc1cc(-c2sc(Nc3cc(C)ccc3OC)n[n+]2-c2ccccc2)ccc1OC	i	i	i	i	44*	i
CCOc1ccccc1N1CCN(C(=O)CC(C)(C)C)CC1	i	i	i	i	/	/
Cc1c(N(C)C)c(=O)n(-c2ccccc2)n1C	/	/	/	i	/	/
Cc1cc(=O)[nH]c(SCC(=O)c2ccc(C(C)C)cc2)n1	i	i	i	i	/	/
COc1ccc(COC(=O)c2cc([N+](=O)[O-])ccc2N2CCOCC2)cc1F	9.4*	i	i	i	67*	i
CCOC(=O)C(NC(=O)CC)(Nc1sc2c(c1C(=O)OC)CCN(C)C2)C(F)(F)F (configuration not stated)	7.5*	i	i	i	26*	-49*
COc1ccc(/C=N/S(=O)(=O)c2ccc(C)cc2)cc1	i	i	i	i	/	/
COC(=O)C(C)Sc1nc(NCc2ccccc2)nc(N(C)C)n1 (configuration not stated)	i	i	i	i	/	/
CC(=O)N1c2c(cc(Br)cc2S(=O)(=O)NCc2cccnc2)CC1C (configuration not stated)	i	i	i	i	/	/
CC(C)Sc1nc(N)c2c3c(sc2n1)CN(C)CC3	i	i	i	i	31*	-44*
Cc1nc(SCC(=O)N(C)Cc2ccco2)c2c(C)c(C)sc2n1	i	i	i	i	/	/
Cc1c(Cc2ccccc2)c(=O)oc2c(O)c(O)ccc12	/	/	/	i	/	/
Cc1nnc(SC(C)C(=O)Nc2ccc(Cl)cn2)n1Cc1ccccc1 (configuration not stated)	i	i	i	i	/	/
Cc1nc(NC2=NCN(CCCN3CCOCC3)CN2)nc2c(C)cccc12	i	i	i	i	48*	-56*
Cc1cccn2c(=O)c(C=O)c(N3CCN(C)CC3)nc12	7.1*	i	i	i	71*	-66*
Cc1c(C(=O)N2CCN(Cc3ccccc3)CC2)oc2c1C(=O)CC(C)(C)C2	i	i	i	i	/	/
CCOC(=O)c1c(NC(C)=O)sc2c1CCN(Cc1ccccc1)C2	6.4*	i	i	i	40*	-60*
CC1CCN(C(=O)CN(C2CCCCC2)S(C)(=O)=O)CC1	i	i	i	i	/	/
Cc1ccc(CNC(=O)COC(=O)c2nc(-c3ccccc3)oc2C)cc1	/	/	/	i	/	/
COc1cc(OC)cc(C2=NCCN2)c1	i	i	i	i	35*	-43*
COC(=O)c1cc2c(=O)n3ccccc3nc2n(Cc2cccnc2)c1=N	6.8*	i	i	/	40*	-55*
O=C(O)c1cccc(NS(=O)(=O)c2ccc(C3CCCCC3)cc2)c1	i	i	i	i	/	/
SMILES	CHT allo act	CHT block	TMEM16A inh	TMEM16A act	CHT activ conf	HEK293 MP dye
CCCN1C(=O)c2ccccc2NC1c1ccc(Cl)cc1 (configuration not stated)	i	i	i	i	/	/
CC(C)CCOC(=O)/C(=C/c1ccco1)NC(=O)/C=C/c1ccccc1	8.4*	i	i	i	16*	i
Cc1cc(=O)n2nc(-c3ccc(C(F)(F)F)cc3)sc2n1	6.8*	i	i	i	42*	-35*
COc1cc2nc(N3CCN(C(=O)C4CCCO4)CC3)nc(N)c2cc1OC (configuration not stated)	8.3*!	i	i	i	43*	-28*
O=C(NCc1cccnc1)Nc1cccc(Cl)c1Cl	i	i	i	i	/	/
COc1ccc(C2=NCCn3cccc32)c(OC)c1	i	i	i	i	43*	-49*
COc1ccc2nc(C)cc(N3CCC(C(N)=O)CC3)c2c1	7.2*	i	i	i	61*	-76*
CCN1CCN(c2nc3c(c(=O)[nH]c(=O)n3C)n2CCCc2ccccc2)CC1	i	i	i	i	33*	-54*
O=C(Nc1ccsc1C(=O)O)c1cccc(C(F)(F)F)c1	i	i	i	i	/	/
O=C(CSc1ncnc2scc(-c3ccccc3)c12)N1CCN(c2ccccc2F)CC1	i	i	i	i	42*	i
Nc1cc2nc3ccccc3oc-2cc1=O	6.8*	i	i	i	13*	-38*
CCOC(=O)c1c(C)[n+](-c2ccc(C)cc2)c(CC)c2cc(OC)c(OC)cc12	i	i	i	i	49*	-35*
CCOC(=O)c1cnc2c(cnn2C)c1NCCCn1ccnc1	7.2*	i	i	i	44*	-81*
O=c1c2cnn(-c3ccccc3)c2nc(-c2cccs2)n1-c1ccc(Br)cc1	i	i	i	i	14*	i
Cc1cccc(CSc2nnc(CCCCCNC(=O)OC(C)(C)C)o2)c1	i	i	i	i	/	/
CCOc1ccc(C=NCC(O)c2ccccc2)cc1 (configuration not stated)	i	i	i	i	/	/
C=CCn1c(-c2ccc(S(=O)(=O)N3CCOCC3)cc2)csc1=Nc1ccccc1	i	i	i	i	/	/
CN(C)Cc1cc(C(C)(C)c2cc(CN(C)C)c(O)c(CN(C)C)c2)cc(CN(C)C)c1O	8.3*	i	i	i	52*	-58*
Cc1ccc(N(CC(=O)Nc2c(C)n(C)n(-c3ccccc3)c2=O)S(C)(=O)=O)c(C)c1	i	i	i	i	/	/

Screening results from PubChem.
